This is one part of a sample in which hits are shown more often than they occur.
Pf Dd2 inh: Plasmodium falciparum Dd2 growth inhibition; P. falciparum Dd2 growth, SYBR Green, 72 h; AID 1347417; 120,000 compounds, 4.3% hits; Potency, µM (series often up to 28.9 µM), without a hit: top-dose activity, negative = inhibition, usual class: inhibitors; active = well fitted inhibition curve with a large enough effect;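 note: plate controls were DMSO vehicle for no effect and reference drug for full effect; nearly all actives have a fitted effect of over 65% in size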
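Infected erythrocytes (Dd2, 0.3% parasitemia, 2.5% hematocrit final) are added to compound in RPMI-1640/Albumax II medium, grown 72 h at 37C in low oxygen, then lysed with saponin/Triton-X containing SYBR Green and read by fluorescence.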
* = called active by the depositor; i = inactive; [ ] = dose if it differs, or a comment. Potency is the fitted concentration of half-maximal effect.

SMILES	Pf Dd2 inh
CCOc1ccccc1CNCCSc1nnnn1C	i
CS(=O)(=O)c1ccc(O[C@H]2COCCN(Cc3ccccn3)C2)cc1	12.6%[44.1 µM]
CC(=O)N1CCCC2(COc3ccccc3S(=O)(=O)N2)C1 (stereo unspecified)	26.7%
CC(=O)Nc1ccc(CN2CCCCC23Cc2ccccc2CNC3=O)cc1 (stereo unspecified)	-4.8%
CCCCNC(=O)C1CC(=O)N(c2n[nH]c3cccc(F)c23)C1 (stereo unspecified)	-7.2%
COc1ccc(CNc2cc(Cl)nc3ccnn23)cc1	-1.9%[44.1 µM]
COc1ccc(CNC(=O)c2ccc3c(c2)N(Cc2ccccc2)C(=O)c2ccccc2S3=O)cc1 (stereo unspecified)	43.9%
COc1ccc(C(=O)NC2CCN(c3cnn(C)c(=O)c3)CC2)c(OC)n1	-13.4%
Cc1cc(C(=O)N2CCC3(CC2)NCCc2c3[nH]c3ccccc23)n(C)n1	i
COc1cc2c(cc1OC)C(COc1ccc(F)cc1)N(C(=O)C(C)C)CC2 (stereo unspecified)	-7.6%
CCN(C(=O)CCc1nc(-c2ccc(C)cc2)no1)c1cc(C)ccc1C	-15.4%
O=C(Nc1ccc2ncnc(N3CCCCC3)c2c1)c1cc(F)ccc1F	i
Cc1cc2cc(-c3c(C)noc3C)nc(N3CCCC3)c2o1	-12.3%[44.1 µM]
Cc1csc(Nc2ccc3ncn(Cc4ccccc4)c(=O)c3n2)n1	11.2µM*
CC(C)CC(=O)N1CCCCCC1CN1CCOCC1 (stereo unspecified)	-15.3%
O=C(c1ccc(Cl)cc1)N1CCC2(COc3ccncc3[S+](=O)([O-])N2)C1 (stereo unspecified)	-11.9%
Clc1ccccc1C1(c2ccnc(NCc3ccncc3)n2)CCNCC1	-9.8%
CCOC(=O)c1ccc(N2C(=O)c3[nH]nc(-c4ccc(OC)cc4)c3C2c2ccccc2Cl)cc1 (stereo unspecified)	-7.5%
COc1ccc(S(=O)(=O)c2cn(Cc3ccccc3)c3cc(N4CCCC4)c(F)cc3c2=O)cc1	12.6µM*
COc1cccc(CN2CCCC(c3ccc(C(=O)O)cc3)C2)c1OC (stereo unspecified)	-2.0%
CCOC(=O)c1cc(-c2ccccc2)n(CC(=O)NCc2ccc(C)cc2)c1C	-12.0%
Cc1ccc(C(=O)N2CCCCCNC(=O)[C@@H]3CCCC[C@@H]32)s1	-1.5%
C#CCNC(=O)[C@@H]1Cc2cn(Cc3ccncc3)c3cccc(c23)[C@H](CC(C)C)N1	10µM*
O=C1CC(c2ccccc2)N(Cc2ccncc2)CCCN(C(=O)c2ccc3ncccc3c2)CCN1 (stereo unspecified)	6.31µM*
O=C(NCC1CCN(Cc2cccc(Cl)c2)CC1)c1cc2ccc3cccnc3c2[nH]1	7.94µM*
SMILES	Pf Dd2 inh
Cc1ccc(NC(=O)Cn2cc(C(=O)c3ccccc3)c3ccccc32)c(C)c1	7.0%
CC(=O)N1CCCN(C(=O)c2cnc3c(c2)N(C(=O)CCc2ccccc2)CCC3)CC1	i
O=C1Nc2ccccc2CC12CCCN2CC1CCCCC1 (stereo unspecified)	7.08µM*
COc1ccc(C(=O)N2CC[C@@H]3CN(S(C)(=O)=O)[C@@H]3C2)c(OC)n1	-11.4%
Cn1nc(-c2ccc3c(c2)OCCO3)nc1N1CCCCC1	i
O=C(CSc1nc2c(oc3ccccc32)c(=O)n1-c1ccccc1F)Nc1ccccc1	-11.6%
Cc1noc(C)c1CCC(=O)N[C@@H]1CCOC[C@H]1Oc1ccccn1	12.1%
Cc1noc(C)c1S(=O)(=O)N1CCC(C(=O)Nc2ccc(Br)cc2)CC1	-12.2%
Fc1cccc(-c2cnc([C@@H]3COCCN3Cc3cnc[nH]3)[nH]2)c1	-20.3%[44.1 µM]
CCOC(=O)c1ccccc1NC(=O)CN1C(=O)NC2(CCCCC2)C1=O	-10.7%
O=[S+]1([O-])NC2(CCCN(Cc3cccc(C(F)(F)F)c3)C2)COc2ccccc21 (stereo unspecified)	i
NC(=O)CCNC(=O)[C@@]1(O)C[C@@H](O)[C@H](O)[C@@H](NC(=O)c2ccc(F)c(Cl)c2)C1	17.6%[44.1 µM]
CCc1ncc(CN2CCCC(C(=O)Nc3ccccc3-c3ccc(OC)cc3)C2)cn1 (stereo unspecified)	i
Cc1ccccc1CN1C[C@@H]2C(=O)N(CCc3ccccc3)C(=O)[C@@H]2C1	-12.1%
CN(C)c1nc2c(c(=O)[nH]1)CCN(Cc1ccccc1)CC2	16.7%[5.79 µM]
CC1CCCCN1Cc1c(O)ccc2c(=O)c(-c3ccc(Cl)cc3)c(C(F)(F)F)oc12 (stereo unspecified)	10µM*
C[C@@H](O)CNc1nccc(C2(c3ccccc3Cl)CCNCC2)n1	-10.9%
CC1(C(=O)N2CCCC(CCc3ccc(F)c(F)c3)C2)CC1 (stereo unspecified)	i
c1ccc(CN2CCNc3cc(-c4cccnc4)ncc3C2)cc1	-12.4%[44.1 µM]
CCOC(=O)c1cc(-c2ccc(C)cc2)n(CCCC(=O)Nc2cc(C)ccc2C)c1	11.2µM*
COc1cc(CNCCSc2nnnn2C)cc(Cl)c1OCc1ccccc1	i
COc1ccc(CN2CCN(CC(N)=O)CC2CCO)c(F)c1 (stereo unspecified)	-3.4%
Cn1nc(C2CCN(c3cncc(C(N)=O)n3)CC2)n(-c2ccccc2)c1=O	i
Cc1cccc(/C=C/c2onc(C)c2S(=O)(=O)N2CCC(C(=O)N3CCC(C)CC3)CC2)c1	56.7%
CC1CCCN(c2c(S(=O)(=O)c3ccccc3)cnc3ccc(Cl)cc23)C1 (stereo unspecified)	-12.7%
SMILES	Pf Dd2 inh
Cn1c(=O)c2c(-c3cccc(Br)c3)n(CCO)cc2n(C)c1=O	i
CCCn1ncc(CN2CCC(Cc3cccc(C(F)(F)F)c3)(C(=O)OCC)CC2)c1C	12.6µM*
COc1cccc(S(=O)(=O)N2CCCCC2c2nc(C3CC3)n[nH]2)c1 (stereo unspecified)	-16.9%
CCn1ncc(C(=O)N2C[C@@H](COc3ccccc3)[C@H](C(N)=O)C2)c1C	-5.1%
CC(Oc1ccccc1)C(=O)N1CCC(n2cc(-c3nc(C(C)C)no3)nn2)C1 (stereo unspecified)	i
CC1=C[C@@H](CNC(=O)Cn2cnnn2)[C@H](C(C)C)C[C@H]1Cc1nc2ccccc2n1C	10µM*
Nc1c(C(=O)NCc2ccc(Cl)cc2Cl)nnn1Cc1ccc(Br)cc1	i
CC(=O)N1C[C@@H](CN(C)C)[C@H](NS(=O)(=O)c2cccc(C#N)c2)C1	7.1%
CCc1ccc2c(c1)c(=O)c(C(=O)c1ccc(C)cc1)cn2CC(=O)Nc1ccccc1C	-1.6%
COc1ccc(-c2nc(-c3ccccc3)nc3c2CN(C(=O)C2CC2)CC3)cc1	11.2µM*
CCc1ccc(N2CC(c3noc(-c4ccc(OC)c(F)c4)n3)CC2=O)cc1 (stereo unspecified)	8.9%
COc1cccc(C(=O)N2CCC3(CC2)CC(O)CCO3)c1 (stereo unspecified)	-5.2%
Cc1cc(C)n(CC(=O)N2CCc3nn(C)c(=O)n3CC2)n1	53.1%
O=C(NCc1ccccc1)N1CC(n2cc(C(=O)N3CCOCC3)nn2)C1	-6.4%
COc1ccc(Cn2nnc(C(=O)Nc3cc(OC)ccc3OC)c2N)cc1	i
O=C(Cc1c[nH]c2ncc(-c3ccccc3)cc12)Nc1cccnc1	-29.0%[44.1 µM]
CC(C)(C)C(=O)N[C@H]1CO[C@H]2[C@@H]1OC[C@@H]2Nc1nccc(-c2cccc(C#N)c2)n1	i
Cc1nc(C2CCCN(C(=O)Cc3ccncc3)C2)cc(N2CCOCC2)n1 (stereo unspecified)	0.5%
